21 molecules from PubChem BioAssay (NCATS) can be followed below.

Records with an inconclusive call do not appear. Activity calls are given as the source filed them. Calls come from the whole dose curve; as a rule, active = well fitted curve in the direction sought with a large enough effect; inconclusive = small, poorly fitted or top-dose-only effect, or another doubt; inactive = no such curve, though single readings can be large; an effect the other way counts as inactive or inconclusive.

The subject of test [1] is C33A. Put plainly: Primary qHTS to identify gynecologic anti-cancer compounds using libraries of approved drugs and bioactive compounds (AID 1345084). Note: nearly all actives have a fitted effect of over 55% in size. Note: potency is the fitted concentration of half-maximal effect. Conditions: Gynecologic cancer cell panel viability, ATPlite luminescence, 48 h; series mostly up to 57.5 µM. In outline: (§1)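 Cytotoxicity screen measuring ATP content by luciferase luminescence. Each compound is applied at five concentrations for 48 h at 37 C with 5% CO2.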

Test [2] concerns CAOV3. The description is as above. Conditions: Gynecologic cancer cell panel viability, ATPlite luminescence, 48 h; series mostly up to 57.5 µM. In outline:
as §1

Test [3] has as its system CASKI. Described as above. To be noted: Gynecologic cancer cell panel viability, ATPlite luminescence, 48 h; series mostly up to 57.5 µM. In outline:
as §1

Test [4] has as its system Es-2. The description is as above. To be noted: Gynecologic cancer cell panel viability, ATPlite luminescence, 48 h; series mostly up to 57.5 µM. In outline: as §1
The test system of test [5] is Hek293T. The description is as above. To be noted: Gynecologic cancer cell panel viability, ATPlite luminescence, 48 h, control line for the selectivity index; series mostly up to 57.5 µM. In outline: as §1
A general note: Cellular ATP, detected with luciferase, serves as a proxy for viable cell number.

Test [6] relates to JEG-3. The test is described as above. Conditions: Gynecologic cancer cell panel viability, ATPlite luminescence, 48 h; series mostly up to 57.5 µM. An outline of the steps:
as §1

Test [7] concerns OV90. The test is described as above. Conditions: Gynecologic cancer cell panel viability, ATPlite luminescence, 48 h; series mostly up to 57.5 µM. An outline of the steps: as §1
Test [8] concerns HeLa. Described as above. Conditions: Gynecologic cancer cell panel viability, ATPlite luminescence, 48 h; series mostly up to 57.5 µM. In outline:
as §1

For test [9], the system named is UISO. Put plainly: qHTS assay to identify novel small-molecules to repurpose for Merkel cell carcinoma treatment (AID 1296009). Note: nearly all actives have a fitted effect of over 60% in size. To be noted: MCC and control cell lines, CellTiter-Glo viability, 72 h; series mostly up to 46 µM. An outline of the steps: (§2)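 After compound transfer in DMSO, plates were kept 72 hr at 37 degree celsius. Luminescent ATP signal from CellTiter-Glo served as viability measure, normalized against DMSO and no-cell controls.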
A general note: Quantitative high-throughput screening tests each substance at several concentrations.

Test [10] has as its system WaGa. The test is described as above. Conditions: MCC and control cell lines, CellTiter-Glo viability, 72 h; series mostly up to 46 µM. In outline: as §2

Consider `C[C@]12CC[C@@H]3c4ccc(OC(=O)c5ccccc5)cc4CC[C@H]3[C@@H]1CC[C@@H]2O`, for which the Potency entry in [1], in test [2], in test [3], in test [4], in [5] and in test [6] was “inactive” in each case. In addition, the Potency result in test [7] was “inactive”.
On to `C[C@H]1O[C@@H](O[C@H]2[C@@H](O)C[C@H](O[C@H]3[C@@H](O)C[C@H](O[C@H]4CC[C@@]5(C)[C@H](CC[C@@H]6[C@@H]5C[C@@H](O)[C@]5(C)[C@@H](C7=CC(=O)OC7)CC[C@]65O)C4)O[C@@H]3C)O[C@@H]2C)C[C@H](O)[C@@H]1O`, for which the Potency was 79.4 nM (active) in [1]; 282 nM (active) in [2]; 447 nM (active) in test [3]; 316 nM (active) in [4]; 282 nM (active) in test [8]; 316 nM (active) in [5]. Besides, in test [7], the Potency is 631 nM (active).
Turning to `C=C1[C@H](CO)[C@@H](O)C[C@@H]1n1cnc2c(=O)[nH]c(N)nc21`, the Potency entry in test [1], in test [2], in test [3], in test [4], in test [8] and in [5] was “inactive” throughout. Besides, the Potency result in [6] and in test [7] was “inactive” each time.
`CO[C@H]1C[C@@H]2CC[C@@H](C)[C@@](O)(O2)C(=O)C(=O)N2CCCC[C@H]2C(=O)O[C@H]([C@H](C)C[C@@H]2CC[C@@H](OC(=O)C(C)(CO)CO)[C@H](OC)C2)CC(=O)[C@H](C)/C=C(\C)[C@@H](O)[C@@H](OC)C(=O)[C@H](C)C[C@H](C)/C=C/C=C/C=C/1C`: the Potency entry in [1], in test [2], in test [3], in [4], in test [8] and in test [5] was “inactive” throughout. Moreover, the Potency result in test [6] and in [7] was “inactive” in each case.
As for `CC(=O)Nc1ccc(NC(=S)NC(=O)c2ccc(C(C)(C)C)cc2)cc1`, the Potency entry in test [1], in test [2], in [3], in test [8], in test [6] and in test [7] was “inactive” in each case.
With `CC(C)(C)c1ccc(CN2CCN(C(c3ccccc3)c3ccc(Cl)cc3)CC2)cc1` (stereo not given), the Potency entry in test [1], in [2], in test [3], in test [4], in test [8] and in test [5] was “inactive” throughout. In addition, the Potency result in [6] and in [7] was “inactive” each time.
Take `CCN(CC)CCOCCOC(=O)C(CC)(CC)c1ccccc1`: the Potency result in [1], in test [2], in [3], in [4], in test [8] and in [5] was “inactive” each time. Besides, in test [6], the Potency result was “inactive”.
With `CC1CC(OC(=O)C(O)c2ccccc2)CC(C)(C)C1` (stereo not given), the Potency result in test [1], in test [2], in test [3], in test [4], in test [8] and in test [5] was “inactive” in each case. For the same molecule, the Potency result in [6] and in test [7] was “inactive” in each case.
`Oc1ccc(/C=C/c2cc(O)cc(O)c2)cc1`: in test [9], the outcome was inactive. The Potency in [4] is 25100 nM (active).
As for `O=C(O)Cc1cc(I)c(Oc2ccc(O)c(I)c2)c(I)c1`, the Potency result in test [1], in test [2], in test [3], in test [4], in [8] and in [5] was “inactive” in each case. For the same molecule, the Potency entry in test [6] and in [7] was “inactive” throughout.
As to `N[C@@H](Cc1cc(I)c(Oc2ccc(O)c(I)c2)c(I)c1)C(=O)O`, the Potency result in [1], in test [3], in test [4], in test [8], in [5] and in [6] was “inactive” each time. Also, the Potency result in test [7] was “inactive”.
With `O=C(OCc1ccccc1)c1ccc(O)cc1`, the call in test [9] and in test [10] was inactive. The Potency entry in test [1], in test [2], in test [3], in test [4], in [8] and in [5] was “inactive” throughout. In addition, the Potency result in test [6] and in test [7] was “inactive” throughout.
For the molecule `O=C1c2ccccc2C(=O)c2c1ccc(O)c2O`, the call in [9] was inactive. The Potency entry in [1], in test [2], in test [3], in test [4], in test [8] and in test [5] was “inactive” throughout. Besides, the Potency entry in [6] and in test [7] was “inactive” throughout.
For `COc1ccc(C[C@H](C)NC[C@@H](O)c2ccc(O)c(NC=O)c2)cc1`, the Potency entry in [1], in [2], in test [3], in test [8], in test [6] and in test [7] was “inactive” in each case.
As for `C=C1CC[C@H](O)CC1=C/C=C1\CCC[C@]2(C)[C@@H]([C@H](C)/C=C/[C@H](C)C(C)C)CC[C@@H]12`, the Potency entry in [1], in test [2], in [3], in test [4], in test [8] and in test [5] was “inactive” throughout. Besides, the Potency result in test [6] and in test [7] was “inactive” in each case.
In the case of `Nc1ccc(N=Nc2ccccc2)c(N)n1`, the result in test [9] and in [10] was inactive. Moreover, the Potency result in [1], in [2], in [3], in test [4], in test [5] and in test [6] was “inactive” each time.
On to `C/C(=C\C(=O)OCCCCCCCCC(=O)O)C[C@@H]1OC[C@H](C[C@@H]2O[C@H]2[C@@H](C)[C@H](C)O)[C@@H](O)[C@H]1O`, for which the Potency result in [1], in test [2], in [3], in test [4], in test [8] and in test [5] was “inactive” throughout. Also, the Potency entry in test [6] and in [7] was “inactive” throughout.
As for `CN(C)CCCSc1ccccc1NC(=O)/C=C/c1ccccc1`, the outcome in [9] and in test [10] was inactive. Besides, the Potency result in [1], in test [2], in test [3], in test [4], in [8] and in test [5] was “inactive” each time. The Potency entry in test [6] was “inactive”.
On to `COc1ccc2nc(NC(=O)Nc3ccccc3)sc2c1`, for which the outcome in test [9] was inactive. In addition, the Potency in [3] was 12600 nM (active); in test [4], 8910 nM (active); in [5], 14100 nM (active); in test [6] it was 20000 nM (active); in test [7] it was 22400 nM (active).
Regarding `O=C(O)CCC(=O)c1ccc(-c2ccccc2)cc1`, the result in [9] and in [10] was inactive. In addition, the Potency entry in test [1], in [2], in [3], in test [4], in test [8] and in [5] was “inactive” throughout. Besides, the Potency result in test [6] and in [7] was “inactive” each time.
`CC(=O)Oc1cccc2c1C(=O)c1c(OC(C)=O)cc(C(=O)O)cc1C2=O`: the call in test [9] was inactive. The Potency result in [1], in [4], in [8] and in [6] was “inactive” throughout.
